# Experimental data published in the supplement of paper PMC3334620.
# In all, about 33,000 sequences were measured (“E-score (-0.5 to 0.5)”: median about -0.017, highest 2% from about 0.3 on). This is one part of a sample in which the highest values are shown more often than they occur.
# Molecular target: T1, Sut1 (UniProt P53032)
# T1 sequence: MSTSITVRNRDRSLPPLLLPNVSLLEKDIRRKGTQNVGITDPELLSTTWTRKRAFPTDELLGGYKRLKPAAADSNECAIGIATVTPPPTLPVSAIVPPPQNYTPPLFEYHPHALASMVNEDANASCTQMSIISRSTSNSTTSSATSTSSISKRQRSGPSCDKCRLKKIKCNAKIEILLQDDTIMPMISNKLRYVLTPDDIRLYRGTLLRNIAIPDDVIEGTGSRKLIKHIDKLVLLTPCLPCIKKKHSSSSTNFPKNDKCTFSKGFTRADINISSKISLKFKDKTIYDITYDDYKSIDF
# Test: PBM E-score (8-mer binding enrichment) (E-score (-0.5 to 0.5)); higher = stronger / more preferred TF binding
# Conditions: protein concentration: 200 nM; construct: GST-full length
# Method in brief: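 Yeast transcription factors carrying a GST tag, as full-length proteins or DNA-binding domains, were produced by PURExpress in vitro transcription/translation. About 100-200 nM protein was applied to universal all-10-mer Agilent arrays, double-stranded by primer extension on fresh or once-stripped slides. Bound protein was detected with fluorescent anti-GST, and scans were normalised with masliner. The Universal PBM Analysis Suite gave each ungapped eight-base word, pooled with its reverse complement, an E-score, a modified Wilcoxon-Mann-Whitney statistic.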
row,Sequence,PBM E-score
1,GCGACTCC,0.119
2,CGGACTCC,0.475
3,CCCGAGAA,0.157
4,ATTCGGCC,-0.0211
5,ACCCTCTA,-0.245
6,ACCTCCGT,0.165
7,ATCATACA,0.314
8,CCCGACAA,0.173
9,ATTTCGAG,0.164
10,GTCCAAAC,-0.0427
11,CGCCGGAC,0.275
12,ACTTGCCT,-0.0394
13,AAATTAAC,0.236
14,GTTAATAA,0.319
15,CGGATCAA,0.16
16,GTTTTAAA,0.296
17,CGCTCCGC,0.0358
18,AAACGGAA,0.331
19,ACCCCGAA,0.332
20,GAAACTCC,0.345
21,AGGAGTGA,-0.0299
22,CCTTTAGC,-0.0413
23,AGAGTCCC,-0.0834
24,CATGAGCC,-0.195
25,ATGGGAAA,0.0371

row,Sequence,PBM E-score
1,CCTCCGAC,0.0212
2,CAGTCCAG,-0.325
3,CATCGGGG,-0.00411
4,GCCAAGCC,-0.0191
5,CCGATAAG,0.111
6,CCGGAAAC,0.245
7,GTTTAAAC,0.31
8,TACCACCA,0.0245
9,AAACGGTA,0.0446
10,CTATTGGC,-0.227
11,CGGGAGAG,-0.0788
12,GAAATTAA,0.333
13,ACCAACAT,0.0524
14,CCTAATTA,0.039
15,CCACCGGC,0.0248
16,CACTCGGA,0.266
17,AGCAAATG,-0.0134
18,GCCGGCGA,0.0246
19,TGGAATAA,0.122
20,CCAGAAAC,-0.0561
21,CTAATAAA,0.197
22,CTTCTTCA,-0.102
23,TGTTCGAA,0.103
24,AGCTAGGC,-0.232
25,ATGATAAA,0.233

row,Sequence,PBM E-score
1,ACTTAAAC,0.241
2,CTCAGTTC,-0.0325
3,CCTTAGGA,-0.0422
4,CGAGGTCA,-0.0467
5,CTGACCTC,-0.121
6,AAGCCTAG,-0.183
7,GTAGCAGA,0.0197
8,CGCCGGAG,0.391
9,AAGAAATG,0.144
10,CTCCGACA,0.375
11,ACTACAAG,0.0409
12,AAGCTCCG,0.455
13,ACTGCTTA,0.0551
14,GTCCGCAA,0.298
15,GGGAAATA,0.0403
16,GCTCTGCC,-0.128
17,AGACCAAG,0.186
18,CGCAACCC,0.023
19,CTAGATGA,-0.0501
20,CGCTGCGA,-0.153
21,GGCCGGAA,0.0761
22,CCCGGTCC,-0.0342
23,AGGGGTGG,-0.277
24,GCCTGGAC,-0.336
25,GAACCGGA,0.32

row,Sequence,PBM E-score
1,AACTTTAG,0.189
2,CCTTGAAG,-0.0873
3,GTGTCCGA,0.149
4,GAGTTAAA,0.13
5,ATCGCTAC,-0.0624
6,AATCGCCA,-0.0545
7,GCAACTCA,0.0595
8,AAACACGT,0.116
9,CTCTAAAG,-0.0246
10,TCTTAGAA,0.283
11,AAAGTATA,0.214
12,CGAGCCCG,-0.187
13,CGCGCACC,-0.0354
14,ATAGTCCG,0.473
15,AATTATAC,0.308
16,GCGGAGTA,0.458
17,TGAATACA,0.241
18,TGAACCCA,-0.00171
19,GCTCGGCC,-0.204
20,ACGCGGAA,0.112
21,AGTAACTC,0.115
22,GCTTCCCA,-0.179
23,TACAGGCA,0.085
24,AATAATGT,0.235
25,ACAATCGG,0.259

row,Sequence,PBM E-score
1,ATTATTTG,0.319
2,ATCCGTAA,0.183
3,ATTCGGAA,0.262
4,CGCATTCC,-0.284
5,TGGCGACA,-0.207
6,ACCCCCGA,-0.118
7,GTCACCAA,-0.0973
8,AAATCCGG,0.36
9,GGAAAATA,0.226
10,GACAACGC,-0.0716
11,CTGCTGTA,-0.0764
12,CCTTCGGA,0.32
13,ACTAAAAC,0.159
14,TAAGATCA,0.0673
15,CGCGCAAC,-0.114
16,CCCGTCCA,-0.198
17,CATATAAA,0.15
18,ATACTGGG,-0.138
19,GTTAAAGA,0.0511
20,AATTTTAC,0.27
21,TGGATAAA,0.263
22,ATTAATTC,0.298
23,ATCTCGGC,0.13
24,AACTTACT,0.0273
25,CGAAATAC,0.215

row,Sequence,PBM E-score
1,CCGGACAA,0.283
2,AGTAATTC,0.307
3,ACATTAAA,0.259
4,AAATATGT,0.317
5,AGGGAGGG,-0.158
6,ATAAAGAG,0.0458
7,AACTAATA,0.324
8,ACTTCGGG,0.0676
9,CGCACACA,-0.161
10,ATTAAGAC,0.123
11,GCAACGGA,0.306
12,GTCACAAC,-0.0323
13,GTCCACTA,-0.0452
14,ATTAGATG,0.303
15,GAAGCGAC,-0.0313
16,CACTCCAC,-0.0759
17,CCTGGTCA,-0.307
18,ACAAGTCC,0.374
19,AGTTAATC,0.16
20,GATGTATA,0.0593
21,GGACTTCA,0.321
22,TGCTTCAA,0.0485
23,CAGGAGAA,0.0231
24,GACGGAGA,0.277
25,CTTAAAGC,-0.0652

row,Sequence,PBM E-score
1,GGGCTACC,-0.227
2,CCACCGGA,0.362
3,ACCCGGAC,0.323
4,ACTCCGAT,0.491
5,CATGCAGA,-0.15
6,CATACTCC,0.325
7,CCCAAAGC,-0.0681
8,GAACCGCA,0.0646
9,AATTGAAG,0.115
10,ATTCCGAA,0.378
11,TATATAAA,0.248
12,AGGACTTA,-0.0276
13,CTCCGAAG,0.457
14,AAAACAAT,0.215
15,AACTCGAA,-0.0516
16,ACGCGTCG,0.174
17,CTACCAGC,-0.212
18,CGAGTAGA,-0.0364
19,GAGTCGGA,0.324
20,CATTCTCC,0.118
21,CGGAGCCG,0.338
22,AACGGAGC,0.231
23,GTAATTAA,0.161
24,TCCACTAA,0.0668
